Laboratory results: PubChem BioAssay (Tox21)
Inconclusive results are not listed. Entries that show only a call come without a potency. Calls of active or inactive are those of the source. The call rests on the fitted dose curve; in most records, active means well fitted cell-killing curve with a large enough effect in the repeat runs; inconclusive means weak or mixed curves, or effect the other way; inactive means flat fitted curve, though single readings scatter.

Test: qHTS assay to identify small molecule agonists of the constitutive androstane receptor (CAR) signaling pathway - cell viability counter screen (AID 1224836); further: nearly all actives have a fitted effect of over 45% in size
Details: HepG2-CYP2B6-hCAR viability, CellTiter-Fluor, 23 h, PK11195 added to every well; series mostly up to 92.4 µM
In short: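 HepG2-CYP2B6-hCAR, 2500 cells/well, 4 h pre-incubation; cpd 15 conc + PK11195 0.75 uM final; 23 h, 37 C/5% CO2; CellTiter-Fluor, fluorescence.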
For `CCC(=O)OC/C=C/c1ccccc1`, the Potency was “inactive”. With `O=C(CS)OCCOC(=O)CS` the Potency was “inactive”. In the case of `Cc1cc(O)c(C(C)C)cc1Cl`, the Potency is reported as “inactive”. In the case of `O=C(C(=O)c1ccccc1)c1ccccc1`, the Potency is reported as “inactive”. With `O=C(CCC1CCN(Cc2ccccc2)CC1)c1ccc2c(c1)NCCCC2` the Potency was “inactive”. For `CCOC(=O)N1CCC(n2c(=O)[nH]c3cc(Cl)ccc32)CC1`, the Potency was “inactive”. With `CCOC(=O)c1ccccc1OC` the Potency was “inactive”. With `CC(C)CCCC(=O)O` the Potency was “inactive”. With `CCC(C(=O)OCCOCCN(CC)CC)c1ccccc1` (stereo unspecified) the Potency was “inactive”. With `O=C(O)c1ccccc1NCCc1ccccc1` the Potency was “inactive”. In the case of `CCOC(=N)CC(=O)OCC`, the Potency is reported as “inactive”. For `COc1cc2[nH]c(=O)[nH]c(=O)c2cc1OC`, the Potency was “inactive”. With `CCC(C)(C)C1CCC(O)CC1` (stereo unspecified) the Potency was “inactive”. For `CCC(C)(O)CCC=C(C)C` (stereo unspecified), the Potency was “inactive”. For `Cc1nc2ccccn2c(=O)c1CCN1CCC(C(=O)c2ccc(F)cc2)CC1`, the Potency was “inactive”. For `O=C(O)c1cccc(O)c1`, the Potency was “inactive”. In the case of `CC(C)C(OC(=O)c1ccccc1)C(C)(C)COC(=O)c1ccccc1` (stereo unspecified), the Potency is reported as “inactive”. With `CC(C)C(=O)O` the Potency was “inactive”. In the case of `CC(C)CCCCCCOC(=O)CCCCC(=O)OCCCCCCC(C)C`, the Potency is reported as “inactive”. In the case of `CNC(=S)NC`, the Potency is reported as “inactive”. With `CCCCC/C(=C\c1ccccc1)CO` the Potency was “inactive”. In the case of `Cc1cc(C(=C2C=CC(=Nc3ccc(S(=O)(=O)O)cc3S(=O)(=O)O)C=C2)c2ccc(Nc3ccc(S(=O)(=O)O)cc3)cc2)ccc1N`, the Potency is reported as “inactive”. With `CC(N)CN` (stereo unspecified) the Potency was “inactive”. For `Nc1nc(Cl)nc2c1ncn2[C@@H]1O[C@H](CO)[C@@H](O)[C@@H]1F`, the Potency was “inactive”. With `COC(=O)[C@@H]1CC2=CC(=O)CC[C@]2(C)[C@@]23O[C@@H]2C[C@@]2(C)[C@@H](CC[C@@]24CCC(=O)O4)[C@H]13` the Potency was “inactive”. In the case of `CCCCN(CCCC)CCCOC(=O)c1ccc(N)cc1`, the Potency is reported as “inactive”. In the case of `C=CC(C)(O)CCCC(C)CCCC(C)CCCC(C)C` (stereo unspecified), the Potency is reported as “inactive”. In the case of `CCN(Cc1cccc(S(=O)(=O)O)c1)c1ccc(C(=C2C=CC(=[N+](CC)Cc3cccc(S(=O)(=O)[O-])c3)C=C2)c2ccccc2)cc1`, the Potency is reported as “inactive”. In the case of `COCc1c(C(C)C)nc(C(C)C)c(/C=C/[C@@H](O)C[C@@H](O)CC(=O)O)c1-c1ccc(F)cc1`, the Potency is reported as “inactive”. With `CCCCCCOC(=O)CCCCCCCC(=O)OCCCCCC` the Potency was “inactive”. For `NC(=O)Nc1ccc(Cl)c(Cl)c1`, the Potency was “inactive”.
